Measurements from PubChem BioAssay (Tox21).
Records with an inconclusive call do not appear. A call without a number means that no potency is given here. Activity calls are given as the source filed them. Unless noted, calls come from the whole dose curve; as a rule, active = well fitted cell-killing curve with a large enough effect in the repeat runs (not every such curve was filed as active); inconclusive = weak or mixed curves, or effect the other way; inactive = no such curve, though single readings can be large or run the other way.

Tested on: not listed separately
Assay: qHTS assay to identify small molecule agonists of the farnesoid-X-receptor (FXR) signaling pathway - cell viability counter screen (AID 743218; active = well fitted cell-killing curve with a large enough effect in the repeat runs; note: nearly all actives have a fitted effect of over 45% in size; note: potency is the fitted concentration of half-maximal effect)
Conditions: FXR-bla HEK293T viability, CellTiter-Glo luminescence, 16 h; series mostly up to 62.6 µM
How it was run: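 Cytotoxicity counter-screen run in parallel, same wells: FXR-UAS-bla HEK 293T cells dosed 16 h at 37 C, viability read by CellTiter-Glo luminescence after 30 min at room temperature.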

SMILES	Potency
COC(=O)NCCC[Si](OC)(OC)OC	inactive
CC(C)c1cccc(C(C)C)c1N1C(=O)c2ccc(O)cc2C1=O	inactive
CC(C)(c1cc(Br)c(O)c(Br)c1)c1cc(Br)c(O)c(Br)c1	inactive
CN1[C@@H]2CC[C@@H]1CC(OC(=O)C(CO)c1ccccc1)C2 (stereo partly drawn)	inactive
COc1ccc2sc(C(=O)Nc3nnn[nH]3)c(OC(C)C)c2c1	inactive
CCCCCCCOC(=O)c1ccc(O)cc1	inactive
COc1ccccc1OCCNCC(O)COc1cccc2[nH]c3ccccc3c12 (stereo not drawn)	26.6 µM (active)
CCOC(=O)N1CCC(=C2c3ccc(Cl)cc3CCc3cccnc32)CC1	21.9 µM (active)
CN(C)c1ccc(N=NS(=O)(=O)O)cc1	inactive
Clc1ccc(C(Cn2ccnc2)OCc2ccsc2Cl)c(Cl)c1 (stereo not drawn)	18.8 µM (active)
O=S(=O)(O)CCCN1CCOCC1	inactive
CC1CCCNC1 (stereo not drawn)	inactive
CC(C)(c1cc(Br)c(OCCO)c(Br)c1)c1cc(Br)c(OCCO)c(Br)c1	19.1 µM (active)
CN(C)CCCN1c2ccccc2Sc2ccc(C(F)(F)F)cc21	11.9 µM (active)
c1ccc(Sc2ccccc2)cc1	inactive
CCC(=O)OCCc1ccccc1	inactive
CC1=C(/C=C/C(C)=C/C=C/C(C)=C\C=O)C(C)(C)CCC1	46.4 µM (active)
C=CC(=O)OCC(O)COc1ccccc1 (stereo not drawn)	34.7 µM (active)
CCO[Si](CCCSSSSCCC[Si](OCC)(OCC)OCC)(OCC)OCC	inactive
O=C1NCCN1CCN1CCC(c2cn(-c3ccc(F)cc3)c3ccc(Cl)cc23)CC1	23.7 µM (active)
C=CC(=C)CCC=C(C)C	inactive
NC1(c2ccc(-c3nc4ccn5c(=O)[nH]nc5c4cc3-c3ccccc3)cc2)CCC1	26.6 µM (active)
CNCC[C@H](Oc1cccc2ccccc12)c1cccs1	6.68 µM (active)
C=C1C(C)(C)[C@@]2(Cl)C(Cl)[C@]1(Cl)C(Cl)(Cl)C2(Cl)Cl (stereo partly drawn)	53.9 µM (active)
C[n+]1c2cc(N)ccc2cc2ccc(N)cc21 (tested in a mixture with another compound)	15 µM (active)
C=C(c1ccc(C(=O)O)cc1)c1cc2c(cc1C)C(C)(C)CCC2(C)C	24.5 µM (active)
COc1cc(C=C2CCC/C(=C\c3ccc(O)c(OC)c3)C2=O)ccc1O	21.1 µM (active)

Target: Bile acid receptor (Homo sapiens) (UniProt Q96RI1)
Assay: qHTS assay to identify small molecule agonists of the farnesoid-X-receptor (FXR) signaling pathway (AID 743220; active = well fitted activation curve with a large enough effect in the signal ratio in the repeat runs, not every such curve was filed as active; the % refers to the signal ratio)
Conditions: HEK293T FXR-UAS-bla, beta-lactamase FRET ratio, 16 h; series mostly up to 62.6 µM
How it was run: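 Beta-lactamase reporter under UAS control in GeneBLAzer FXR HEK 293T cells (5000/well) measured with LiveBLAzer FRET substrate after 2 h at room temperature. Compound exposure lasted 16 h at 37C.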

Bile acid receptor (Homo sapiens), sequence (Q96RI1 whole entry, looked up): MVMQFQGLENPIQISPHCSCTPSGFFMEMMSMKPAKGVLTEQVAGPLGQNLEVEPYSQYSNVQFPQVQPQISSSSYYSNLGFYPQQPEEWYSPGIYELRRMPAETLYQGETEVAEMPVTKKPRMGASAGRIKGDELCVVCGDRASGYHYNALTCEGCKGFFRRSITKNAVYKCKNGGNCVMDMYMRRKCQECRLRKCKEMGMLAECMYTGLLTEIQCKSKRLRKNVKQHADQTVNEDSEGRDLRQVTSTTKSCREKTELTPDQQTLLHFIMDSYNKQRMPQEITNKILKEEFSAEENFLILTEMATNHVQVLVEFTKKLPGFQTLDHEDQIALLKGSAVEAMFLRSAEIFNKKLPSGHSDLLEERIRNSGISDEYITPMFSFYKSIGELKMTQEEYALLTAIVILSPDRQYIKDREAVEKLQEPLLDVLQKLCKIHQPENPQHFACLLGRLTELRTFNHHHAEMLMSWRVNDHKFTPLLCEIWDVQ

SMILES	Potency
Cc1ccc(-n2[nH]c(C)c(N=Nc3cccc(-c4cccc(C(=O)O)c4)c3O)c2=O)cc1C	inactive
CC(C)(c1cc(Br)c(O)c(Br)c1)c1cc(Br)c(O)c(Br)c1	inactive
COc1ccc2sc(C(=O)Nc3nnn[nH]3)c(OC(C)C)c2c1	inactive
S=P(N1CC1)(N1CC1)N1CC1	inactive
CCCCCCCOC(=O)c1ccc(O)cc1	inactive
COc1ccccc1OCCNCC(O)COc1cccc2[nH]c3ccccc3c12 (stereo not drawn)	inactive
CCOC(=O)N1CCC(=C2c3ccc(Cl)cc3CCc3cccnc32)CC1	inactive
CC(C)(c1cc(Br)c(OCCO)c(Br)c1)c1cc(Br)c(OCCO)c(Br)c1	inactive
CN(C)CCCN1c2ccccc2Sc2ccc(C(F)(F)F)cc21	inactive
CCC(=O)OCCc1ccccc1	inactive

Tested on: not listed separately
Assay: qHTS assay to identify small molecule antagonists of the farnesoid-X-receptor (FXR) signaling pathway - cell viability counter screen (AID 743221); note: nearly all actives have a fitted effect of over 50% in size; note: potency is the fitted concentration of half-maximal effect
Conditions: FXR-bla HEK293T viability, CellTiter-Glo luminescence, 16 h; series mostly up to 62.6 µM
How it was run: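 Luminescence from CellTiter-Glo measures cytotoxicity in GeneBLAzer FXR-UAS-bla HEK 293T cells. Cells were exposed to compounds with 50 uM chenodeoxycholic acid (final) for 16 h at 37 C, in wells also used for the reporter readout.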

SMILES	Potency
Cc1ccc(-n2[nH]c(C)c(N=Nc3cccc(-c4cccc(C(=O)O)c4)c3O)c2=O)cc1C	inactive
COC(=O)NCCC[Si](OC)(OC)OC	inactive
CC(C)c1cccc(C(C)C)c1N1C(=O)c2ccc(O)cc2C1=O	inactive
CC(C)(c1cc(Br)c(O)c(Br)c1)c1cc(Br)c(O)c(Br)c1	inactive
CC(C)OC(=O)c1cc(C(=O)OC(C)C)cc([N+](=O)[O-])c1	inactive
CN1[C@@H]2CC[C@@H]1CC(OC(=O)C(CO)c1ccccc1)C2 (stereo partly drawn)	inactive
COc1ccc2sc(C(=O)Nc3nnn[nH]3)c(OC(C)C)c2c1	inactive
S=P(N1CC1)(N1CC1)N1CC1	inactive
CCCCCCCOC(=O)c1ccc(O)cc1	inactive
CN(C)c1ccc(N=NS(=O)(=O)O)cc1	inactive
O=S(=O)(O)CCCN1CCOCC1	inactive
CC1CCCNC1 (stereo not drawn)	inactive
c1ccc(Sc2ccccc2)cc1	inactive
CCC(=O)OCCc1ccccc1	inactive
C=CC(=O)OCC(O)COc1ccccc1 (stereo not drawn)	inactive
CCO[Si](CCCSSSSCCC[Si](OCC)(OCC)OCC)(OCC)OCC	inactive
O=C1NCCN1CCN1CCC(c2cn(-c3ccc(F)cc3)c3ccc(Cl)cc23)CC1	33.5 µM (active)
C=CC(=C)CCC=C(C)C	inactive
NC1(c2ccc(-c3nc4ccn5c(=O)[nH]nc5c4cc3-c3ccccc3)cc2)CCC1	33.5 µM (active)
Brc1ccccc1-c1ccccc1	inactive
CCN(CC)CCSC(=O)C(c1ccccc1)c1ccccc1	inactive
Cc1ccc(N)cc1O	inactive
CNCC[C@H](Oc1cccc2ccccc12)c1cccs1	11.9 µM (active)
C[n+]1c2cc(N)ccc2cc2ccc(N)cc21 (tested in a mixture with another compound)	inactive
C=C(c1ccc(C(=O)O)cc1)c1cc2c(cc1C)C(C)(C)CCC2(C)C	inactive
COc1cc(C=C2CCC/C(=C\c3ccc(O)c(OC)c3)C2=O)ccc1O	23.7 µM (active)
